The values below come from PubChem BioAssay (NCATS).

Each structure is given as a SMILES string. “And” between values parts separate entries of the source, which are not always exact repeats. Identical values can stand only once. Inconclusive results are not listed. Unmarked numbers belong to inactive results. The source made the active and inactive calls. Calls follow the shape of the dose curve; as a rule, active = well fitted cell-killing curve with a large enough effect; inconclusive = small, poorly fitted or top-dose-only effect, or effect the other way; inactive = no such curve, though single readings can be large or run the other way.
Potency is read from the fitted curve at half-maximal effect.

This assay can be described thus: Viability qHTS for spleen associated tyrosine kinase inhibitor (SYKi) naive MV4-11 cells (AID 1963823). Also: nearly all actives have a fitted effect of over 40% in size. The conditions noted are these: MV4-11 AML viability, CellTiter-Glo luminescence, 72 h; series mostly up to 45 µM; viability (% of control): at the top concentration. The procedure, abridged:
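In this viability screen, compounds acted on SYK inhibitor naive MV4-11 cells for three days (72 hr, 37 C). Remaining viable cells were measured by CellTiter-Glo luminescence following a 10 min room-temperature development.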
For orientation: qHTS replaces the single test concentration by a dilution series.
As for `C[C@@H](Nc1ncnc2[nH]c(-c3ccc(O)cc3)cc12)c1ccccc1`, the Potency is 4.11 µM (active) and 7.42 µM (active).

For `CC(=O)OCC[N+](C)(C)C`, the “viability (% of control)” value was 77.8%.

In the case of `CC(NC(CCc1ccccc1)C(=O)O)C(=O)N1C(=O)N(C)CC1C(=O)O` (centres undefined), the “viability (% of control)” value is 85.1%.

`CN1CC(=O)N2[C@H](c3ccc4c(c3)OCO4)c3[nH]c4ccccc4c3C[C@@H]2C1=O`: the Potency result was “inactive”.

For `CC(=O)[C@]1(N)Cc2c(O)c3c(c(O)c2[C@@H](O[C@H]2C[C@H](O)[C@H](O)CO2)C1)C(=O)c1ccccc1C3=O`, the Potency is 5.9 µM (active).

Turning to `O=C(Nc1cc(Oc2cc(F)c(NC(=O)C3(C(=O)Nc4ccc(F)cc4)CC3)cc2F)ccn1)C1CC1`, the Potency is 23.1 nM (active) and 59 nM (active).

With `CC(C)(Oc1ccc(CCNC(=O)c2ccc(Cl)cc2)cc1)C(=O)O`, the “viability (% of control)” value is 68.7%.

Regarding `CN1CCN(C(=O)c2ccc(-c3ccc4c(C=O)c(O)ccc4c3)s2)CC1`, the Potency is 16.6 µM (active).

Turning to `CCC(Cc1c(I)cc(I)c(N)c1I)C(=O)O` (centres undefined), the “viability (% of control)” value is 76.2%.

On to `N#Cc1ccc(C2CCCc3cncn32)cc1` (centres undefined), for which the “viability (% of control)” value is 80.2% [at 17.3 µM].

Turning to `CN(C(=O)c1c(O)c2ccccc2n(C)c1=O)c1ccccc1`, the “viability (% of control)” value was 26.9%.

Regarding `CN(C)C/C=C/C(=O)Nc1cccc(C(=O)Nc2cccc(Nc3ncc(Cl)c(-c4c[nH]c5ccccc45)n3)c2)c1`, the “viability (% of control)” value is 2.91%.

In the case of `COc1cc2c(cc1O)CCN[C@]21CS[C@@H]2c3c(OC(C)=O)c(C)c4c(c3[C@H](COC1=O)N1[C@@H]2[C@H]2c3c(cc(C)c(OC)c3O)C[C@@H]([C@@H]1O)N2C)OCO4`, the Potency is 0.0014 µM (active).

For the compound `COc1cccc2c1C(=O)c1c(O)c3c(c(O)c1C2=O)C[C@@](O)(/C(CO)=N/NC(=O)CCCCCN1C(=O)C=CC1=O)C[C@@H]3O[C@H]1C[C@H](N)[C@H](O)[C@H](C)O1`, the Potency is 0.132 µM (active).

As for `CC[C@]1(O)CC2CN(CCc3c([nH]c4ccccc34)[C@@](C(=O)OC)(c3cc4c(cc3OC)N(C)[C@H]3[C@@](O)(C(=O)OC)[C@H](OC(C)=O)[C@]5(CC)C=CCN6CC[C@]43[C@@H]65)C2)C1` (some centres undefined), the Potency is 0.0332 µM (active).

Take `CCCCC(=O)OCC(=O)[C@]1(O)Cc2c(O)c3c(c(O)c2[C@@H](O[C@H]2C[C@H](NC(=O)C(F)(F)F)[C@H](O)[C@H](C)O2)C1)C(=O)c1c(OC)cccc1C3=O`: the Potency is 0.148 µM (active).

On to `Cn1cncc1C(N)(c1ccc(Cl)cc1)c1ccc2c(c1)c(-c1cccc(Cl)c1)cc(=O)n2C` (centres undefined), for which the Potency was 1.05 µM (active).

Consider `NCc1ccc(S(N)(=O)=O)cc1`, for which the “viability (% of control)” value is 84.5%.

For `CC(C)NCC(O)COc1cccc2[nH]ccc12` (centres undefined), the “viability (% of control)” value is 78.2%.

For `CN1CCN(c2ccc3nc(-c4cc(C(C)(C)C)c(OCCCC(=O)NCCCN=[N+]=[N-])c(C(C)(C)C)c4)[nH]c3c2)CC1`, the Potency was 5.25 µM (active).

As to `C[C@H]1NCc2cc(-c3ccc4c(=O)c(C(=O)O)cn(C5CC5)c4c3OC(F)F)ccc21`, the “viability (% of control)” value is 87.5% [at 17.3 µM].

Turning to `CN(C)Cc1ccc(S(=O)(=O)n2ccc(/C=C/C(=O)NO)c2)cc1`, the Potency was 3.32 µM (active).

As for `Cc1ccc(C(=O)Nc2ccc(CN3CCN(C)CC3)c(C(F)(F)F)c2)cc1C#Cc1cnc2[nH]ncc2c1`, the “viability (% of control)” value was 1.85%.

As for `c1ccc(-c2ccc(CNc3nc(-c4ccccn4)nnc3-c3ccccc3)cc2)cc1`, the Potency was 0.92 µM (active).

Consider `Nc1c2ccccc2nc2ccccc12`, for which the Potency is 2.99 µM (active).

As to `Nc1cc(-c2ccncc2)c[nH]c1=O`, the “viability (% of control)” value was 98.5%.

Consider `Cc1cc(O[C@@H](CCC(F)(F)F)c2ccc(C(=O)NCCC(=O)O)cc2)cc(C)c1-c1ccc(C(C)(C)C)cc1`, for which the Potency is 13.2 µM (active).

With `Cn1cc(-c2ccc(S(=O)(=O)n3ccc(/C=C/C(=O)Nc4ccccc4N)c3)cc2)cn1`, the Potency was 651 nM (active) and 934 nM (active).

Turning to `NS(=O)(=O)c1cc2c(cc1Cl)NC(CC1CCCC1)NS2(=O)=O` (centres undefined), the “viability (% of control)” value is 93.9%.

For `CCS(=O)(=O)Nc1ccc(Oc2ccc(F)cc2F)c(-c2cn(C)c(=O)c3[nH]ccc23)c1`, the Potency is 0.0037 µM (active).

Take `C[C@H]1COCCN1c1cc(C2(S(=O)(=O)C3CC3)CC2)nc(-c2ccc(NC(=S)NCCO)cc2)n1`: the Potency is 0.0184 µM (active).

Regarding `Cc1ccc(S(=O)(=O)Nc2cc(C(F)(F)F)ccc2C(=O)Nc2nc(-c3ccccc3)cs2)cc1`, the Potency was 2.95 µM (active).

For `Cc1ccc2c(Cl)cc(Cl)c(O)c2n1`, the “viability (% of control)” value is 86.4%.

For `CN(C)c1cc(NC(=O)CNC(C)(C)C)c(O)c2c1C[C@H]1C[C@H]3[C@H](N(C)C)C(=O)C(C(N)=O)=C(O)[C@]3(O)C(=O)C1=C2O`, the “viability (% of control)” value is 76.1%.
